Measured values as given in article PMC5540273 (PLoS ONE, 2017).

The molecules below were run on TGFBR2. Details: concentration: 1 μM, replicates: in singlicate; n = 1.
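Further: KINOMEscan kinase panel screen.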

| SMILES | %Inh [%] |
| --- | --- |
| CN1CCC(n2cnc(-c3ccc(F)cc3)c2-c2ccnc(NC3CCNCC3)n2)CC1 [SB-229482] | 16 |
| COc1cc2ncnc(Nc3ccc(OCc4ccccc4Br)c(Cl)c3)c2cc1OC.Cl [GI261590] | 0 |
| CC(=O)Nc1n[nH]c2ncc(-c3ccccc3)cc12 [SB-548492] | 0 |
| CNc1nccc(-c2c(-c3ccc(F)cc3)ncn2C2CCN(C)CC2)n1 [SB-222903] | 0 |
| O=C(Nc1ccccc1F)NC1CCN(c2ccnc(Nc3ccc(F)cc3)n2)C1 (stereo not shown) [GSK1379722] | 0 |
| O=C(NCCCN1CCCC1=O)c1cnc(NCc2cc(Cl)ccc2Cl)nc1NC1CCNCC1 | 6 |
| O=c1cc(N2CCOCC2)nc2n(Cc3cccc(Cl)c3)ccn12 [GSK2296823] | 0 |
| Nc1n[nH]c2nnc(-c3ccccc3)cc12 [SB-517389] | 0 |
| O=C(Nc1n[nH]c2nc(-c3ccco3)c(Br)cc12)c1ccc(CN2CCCC2)cc1.O=C(O)[C@H](O)[C@@H](O)C(=O)O [SB-742352] | 0 |
| Nc1nc(-c2cccnc2)c(-c2ccnc3ccccc23)s1 [GW684083] | 14 |
| c1ccc(-c2ccc3c(-c4ccnc(Nc5ccc6c(c5)OCCO6)n4)cnn3n2)cc1 [GW818941] | 22 |
| Nc1nc(-c2ccc3c(N)n[nH]c3c2)cc(N2CCC[C@@H](C(=O)Nc3ccccc3)C2)n1.O=C(O)C(F)(F)F.O=C(O)C(F)(F)F [GSK2288359] | 0 |
| COC(=O)c1cccc(NC(=O)NCCNc2ccnc(Nc3ccc(F)cc3)n2)c1 [GSK1379883] | 0 |
